Measurements from the supplement of paper PMC11732987, “Enantioselective OTUD7B fragment discovery through chemoproteomics screening and high-throughput optimisation” (Communications Chemistry, 2025).

Legend:
Experiment in all cases: log2 ratio of Biotin-Ahx-Ub-VS probe labelling (fragment/DMSO); higher = less target engagement (more negative = stronger competition), active = hit call of the paper (q ≤ 0.05, log2 ratio ≤ -1)
Conditions in all cases: compound concentration: 200 uM; treatment time: 3 h
USP42 = target: T1, USP42 (UniProt Q9H9J4)
T1 sequence (whole entry): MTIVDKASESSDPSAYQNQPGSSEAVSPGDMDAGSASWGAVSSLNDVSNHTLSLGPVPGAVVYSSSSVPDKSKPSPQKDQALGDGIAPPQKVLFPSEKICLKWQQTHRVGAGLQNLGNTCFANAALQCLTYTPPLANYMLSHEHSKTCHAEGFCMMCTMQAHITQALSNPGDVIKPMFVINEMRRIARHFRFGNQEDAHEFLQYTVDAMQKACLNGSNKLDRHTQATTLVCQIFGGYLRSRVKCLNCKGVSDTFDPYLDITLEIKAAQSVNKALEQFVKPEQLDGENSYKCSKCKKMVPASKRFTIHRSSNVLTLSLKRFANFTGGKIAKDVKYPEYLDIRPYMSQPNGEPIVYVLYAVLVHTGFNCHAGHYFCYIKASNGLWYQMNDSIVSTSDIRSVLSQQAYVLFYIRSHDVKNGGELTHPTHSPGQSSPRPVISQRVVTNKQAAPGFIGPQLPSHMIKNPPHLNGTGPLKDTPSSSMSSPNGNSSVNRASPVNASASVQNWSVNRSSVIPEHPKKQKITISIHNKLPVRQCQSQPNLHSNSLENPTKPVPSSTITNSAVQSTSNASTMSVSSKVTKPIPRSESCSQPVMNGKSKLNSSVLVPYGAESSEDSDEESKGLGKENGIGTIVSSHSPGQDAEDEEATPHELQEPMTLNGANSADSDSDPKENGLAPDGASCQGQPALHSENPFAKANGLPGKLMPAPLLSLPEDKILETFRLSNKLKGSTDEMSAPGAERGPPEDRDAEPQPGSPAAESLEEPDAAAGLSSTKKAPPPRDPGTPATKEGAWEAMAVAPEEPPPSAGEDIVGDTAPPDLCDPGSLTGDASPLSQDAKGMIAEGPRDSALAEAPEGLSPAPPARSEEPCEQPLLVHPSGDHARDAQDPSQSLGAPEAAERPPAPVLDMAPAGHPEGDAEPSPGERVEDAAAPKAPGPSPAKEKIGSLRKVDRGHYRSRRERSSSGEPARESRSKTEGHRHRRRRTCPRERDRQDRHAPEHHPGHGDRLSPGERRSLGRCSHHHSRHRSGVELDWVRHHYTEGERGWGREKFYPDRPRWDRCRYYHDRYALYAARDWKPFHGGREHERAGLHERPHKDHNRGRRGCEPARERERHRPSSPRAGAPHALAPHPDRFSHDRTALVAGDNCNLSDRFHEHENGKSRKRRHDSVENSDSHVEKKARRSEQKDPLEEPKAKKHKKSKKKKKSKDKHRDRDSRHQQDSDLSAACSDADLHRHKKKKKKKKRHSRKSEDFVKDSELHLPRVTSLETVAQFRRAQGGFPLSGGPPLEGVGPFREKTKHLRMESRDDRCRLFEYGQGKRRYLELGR
Outline: (§1)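 Labelled DUBs were enriched with NeutrAvidin, digested with LysC and trypsin, and run by diaPASEF LC-MS/MS. The labelling used Biotin-Ahx-Ub-VS at 0.5 µM final for 1 h on HEK293T lysate (495 µg per sample) previously treated in triplicate with fragment at 200 µM or vehicle for 3 h. Values are average log2 fragment/vehicle ratios by unpaired t-test on global-median-normalised Spectronaut quantities of proteins with ≥2 unique peptides.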

USP46 = USP46 (UniProt P62068)
Outline: as §1

USP47 = target: T2, USP47 (UniProt Q96K76)
T2 sequence (whole entry): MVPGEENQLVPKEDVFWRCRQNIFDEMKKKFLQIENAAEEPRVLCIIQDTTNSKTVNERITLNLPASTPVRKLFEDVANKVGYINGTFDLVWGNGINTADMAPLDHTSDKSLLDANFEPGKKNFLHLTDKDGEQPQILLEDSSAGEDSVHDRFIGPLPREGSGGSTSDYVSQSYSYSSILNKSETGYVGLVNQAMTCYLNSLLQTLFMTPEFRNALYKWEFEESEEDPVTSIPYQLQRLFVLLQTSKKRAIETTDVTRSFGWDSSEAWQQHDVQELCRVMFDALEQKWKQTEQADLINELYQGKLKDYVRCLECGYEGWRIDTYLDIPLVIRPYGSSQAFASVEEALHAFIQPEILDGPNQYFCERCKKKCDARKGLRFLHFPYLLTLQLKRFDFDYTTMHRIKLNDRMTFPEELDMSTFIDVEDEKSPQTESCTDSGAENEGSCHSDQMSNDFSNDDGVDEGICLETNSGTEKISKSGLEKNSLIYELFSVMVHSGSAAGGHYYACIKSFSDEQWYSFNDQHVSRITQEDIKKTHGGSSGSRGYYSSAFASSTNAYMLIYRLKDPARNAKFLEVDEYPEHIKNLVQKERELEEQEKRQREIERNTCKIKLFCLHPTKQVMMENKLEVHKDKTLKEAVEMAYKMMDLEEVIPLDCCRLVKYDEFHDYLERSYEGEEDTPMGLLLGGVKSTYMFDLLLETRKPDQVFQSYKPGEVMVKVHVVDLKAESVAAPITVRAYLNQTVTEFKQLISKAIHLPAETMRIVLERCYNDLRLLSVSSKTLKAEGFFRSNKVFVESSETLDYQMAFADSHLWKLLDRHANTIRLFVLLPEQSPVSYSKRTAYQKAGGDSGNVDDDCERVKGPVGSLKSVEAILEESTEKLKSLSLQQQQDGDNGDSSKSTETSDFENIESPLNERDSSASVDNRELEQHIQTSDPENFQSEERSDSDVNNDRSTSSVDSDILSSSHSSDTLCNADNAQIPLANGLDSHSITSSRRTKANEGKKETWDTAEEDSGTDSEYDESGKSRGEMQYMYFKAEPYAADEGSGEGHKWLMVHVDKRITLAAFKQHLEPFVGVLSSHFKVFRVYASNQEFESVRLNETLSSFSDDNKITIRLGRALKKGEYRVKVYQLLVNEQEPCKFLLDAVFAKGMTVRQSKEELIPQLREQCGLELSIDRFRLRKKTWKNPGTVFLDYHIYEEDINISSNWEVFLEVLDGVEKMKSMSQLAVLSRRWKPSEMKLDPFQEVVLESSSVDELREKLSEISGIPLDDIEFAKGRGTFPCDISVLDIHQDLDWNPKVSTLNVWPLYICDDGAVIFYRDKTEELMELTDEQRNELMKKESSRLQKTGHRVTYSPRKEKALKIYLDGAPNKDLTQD
Outline: as §1

USP48 = target: T3, USP48 (UniProt Q86UV5)
T3 sequence (whole entry): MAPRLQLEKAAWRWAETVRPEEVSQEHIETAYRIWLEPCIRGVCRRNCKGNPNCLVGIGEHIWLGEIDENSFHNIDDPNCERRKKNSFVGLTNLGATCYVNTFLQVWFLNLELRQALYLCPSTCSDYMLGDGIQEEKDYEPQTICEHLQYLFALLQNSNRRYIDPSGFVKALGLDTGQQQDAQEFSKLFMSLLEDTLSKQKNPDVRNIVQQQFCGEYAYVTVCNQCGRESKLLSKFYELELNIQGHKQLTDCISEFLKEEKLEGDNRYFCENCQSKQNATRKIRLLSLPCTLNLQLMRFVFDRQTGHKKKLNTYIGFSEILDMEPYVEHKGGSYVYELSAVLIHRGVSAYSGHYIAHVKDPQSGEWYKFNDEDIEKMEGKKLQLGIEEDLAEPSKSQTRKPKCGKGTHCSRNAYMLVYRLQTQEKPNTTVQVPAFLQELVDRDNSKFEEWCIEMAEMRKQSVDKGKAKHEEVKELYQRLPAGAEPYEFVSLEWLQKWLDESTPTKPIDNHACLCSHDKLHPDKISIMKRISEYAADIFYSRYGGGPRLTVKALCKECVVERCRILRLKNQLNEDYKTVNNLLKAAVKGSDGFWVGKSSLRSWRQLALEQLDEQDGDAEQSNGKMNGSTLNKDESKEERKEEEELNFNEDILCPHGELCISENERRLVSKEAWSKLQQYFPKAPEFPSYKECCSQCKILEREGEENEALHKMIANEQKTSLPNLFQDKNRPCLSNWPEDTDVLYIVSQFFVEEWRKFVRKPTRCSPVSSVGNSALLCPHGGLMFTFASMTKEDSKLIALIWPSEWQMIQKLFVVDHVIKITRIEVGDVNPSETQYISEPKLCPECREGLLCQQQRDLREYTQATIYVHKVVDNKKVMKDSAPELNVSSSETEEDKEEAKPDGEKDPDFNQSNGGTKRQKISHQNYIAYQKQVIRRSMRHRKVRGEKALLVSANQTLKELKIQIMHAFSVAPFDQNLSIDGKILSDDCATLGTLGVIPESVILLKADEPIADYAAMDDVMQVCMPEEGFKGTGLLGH
Outline: as §1

USP5 = target: T4, USP5 (UniProt P45974)
T4 sequence (whole entry): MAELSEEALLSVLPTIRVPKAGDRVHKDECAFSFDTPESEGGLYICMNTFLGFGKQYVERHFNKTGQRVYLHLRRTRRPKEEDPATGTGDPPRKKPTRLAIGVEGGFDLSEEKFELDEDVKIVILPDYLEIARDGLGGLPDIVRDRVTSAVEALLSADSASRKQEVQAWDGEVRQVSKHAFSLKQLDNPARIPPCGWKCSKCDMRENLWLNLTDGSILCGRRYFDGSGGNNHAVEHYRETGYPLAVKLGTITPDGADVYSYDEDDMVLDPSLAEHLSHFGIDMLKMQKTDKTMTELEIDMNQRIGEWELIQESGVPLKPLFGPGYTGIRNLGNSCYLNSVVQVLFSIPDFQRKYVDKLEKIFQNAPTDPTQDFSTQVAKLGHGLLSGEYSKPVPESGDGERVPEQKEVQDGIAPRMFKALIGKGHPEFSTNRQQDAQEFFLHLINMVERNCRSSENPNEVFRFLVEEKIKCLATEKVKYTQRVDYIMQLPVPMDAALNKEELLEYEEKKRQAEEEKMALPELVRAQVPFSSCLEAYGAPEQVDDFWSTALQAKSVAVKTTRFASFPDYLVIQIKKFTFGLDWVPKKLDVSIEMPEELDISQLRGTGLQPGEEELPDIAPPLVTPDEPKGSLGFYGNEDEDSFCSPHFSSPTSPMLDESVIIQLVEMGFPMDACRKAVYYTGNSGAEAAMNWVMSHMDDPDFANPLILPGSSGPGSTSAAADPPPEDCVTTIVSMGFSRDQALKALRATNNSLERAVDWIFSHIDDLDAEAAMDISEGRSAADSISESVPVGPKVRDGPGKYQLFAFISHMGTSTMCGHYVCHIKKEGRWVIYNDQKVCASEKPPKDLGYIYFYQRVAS
Outline: as §1

USP54 = USP54 (UniProt Q70EL1)
Outline: as §1

USP7 = USP7 (UniProt Q93009)
Outline: as §1

USP8 = target: T5, USP8 (UniProt P40818)
T5 sequence (whole entry): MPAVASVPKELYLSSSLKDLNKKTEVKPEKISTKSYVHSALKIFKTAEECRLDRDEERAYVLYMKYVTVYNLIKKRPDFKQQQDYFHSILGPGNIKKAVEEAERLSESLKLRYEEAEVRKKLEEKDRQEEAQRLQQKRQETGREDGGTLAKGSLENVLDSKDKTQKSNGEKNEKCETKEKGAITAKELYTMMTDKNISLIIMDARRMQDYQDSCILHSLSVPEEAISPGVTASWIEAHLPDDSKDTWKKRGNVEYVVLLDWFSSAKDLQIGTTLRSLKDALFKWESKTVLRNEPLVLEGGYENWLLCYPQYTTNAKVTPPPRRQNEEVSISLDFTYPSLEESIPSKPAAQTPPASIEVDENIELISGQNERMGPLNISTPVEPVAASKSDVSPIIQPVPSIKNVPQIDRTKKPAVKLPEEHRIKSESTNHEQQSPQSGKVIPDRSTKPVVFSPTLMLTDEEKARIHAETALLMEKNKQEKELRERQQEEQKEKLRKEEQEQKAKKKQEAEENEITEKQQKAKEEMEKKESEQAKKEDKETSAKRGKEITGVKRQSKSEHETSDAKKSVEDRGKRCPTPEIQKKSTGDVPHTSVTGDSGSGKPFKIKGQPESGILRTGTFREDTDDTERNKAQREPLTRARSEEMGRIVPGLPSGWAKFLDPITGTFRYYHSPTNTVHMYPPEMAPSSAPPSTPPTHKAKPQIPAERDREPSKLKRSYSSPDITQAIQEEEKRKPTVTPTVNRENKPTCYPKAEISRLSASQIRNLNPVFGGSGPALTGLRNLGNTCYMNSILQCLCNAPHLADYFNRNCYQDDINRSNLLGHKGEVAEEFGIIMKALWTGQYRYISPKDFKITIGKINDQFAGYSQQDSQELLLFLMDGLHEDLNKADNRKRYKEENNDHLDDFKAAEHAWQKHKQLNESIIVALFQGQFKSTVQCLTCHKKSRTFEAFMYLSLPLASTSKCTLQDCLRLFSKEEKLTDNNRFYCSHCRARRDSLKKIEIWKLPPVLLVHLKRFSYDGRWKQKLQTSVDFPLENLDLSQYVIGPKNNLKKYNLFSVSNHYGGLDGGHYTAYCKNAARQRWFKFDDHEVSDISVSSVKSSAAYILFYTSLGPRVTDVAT
Outline: as §1

USP9X = USP9X (UniProt Q93008)
Outline: as §1

UniProt O00487 = target: UniProt O00487
Outline: as §1

Measured: log2 ratio of Biotin-Ahx-Ub-VS probe labelling

Sequence of USP9X (Q93008 whole entry): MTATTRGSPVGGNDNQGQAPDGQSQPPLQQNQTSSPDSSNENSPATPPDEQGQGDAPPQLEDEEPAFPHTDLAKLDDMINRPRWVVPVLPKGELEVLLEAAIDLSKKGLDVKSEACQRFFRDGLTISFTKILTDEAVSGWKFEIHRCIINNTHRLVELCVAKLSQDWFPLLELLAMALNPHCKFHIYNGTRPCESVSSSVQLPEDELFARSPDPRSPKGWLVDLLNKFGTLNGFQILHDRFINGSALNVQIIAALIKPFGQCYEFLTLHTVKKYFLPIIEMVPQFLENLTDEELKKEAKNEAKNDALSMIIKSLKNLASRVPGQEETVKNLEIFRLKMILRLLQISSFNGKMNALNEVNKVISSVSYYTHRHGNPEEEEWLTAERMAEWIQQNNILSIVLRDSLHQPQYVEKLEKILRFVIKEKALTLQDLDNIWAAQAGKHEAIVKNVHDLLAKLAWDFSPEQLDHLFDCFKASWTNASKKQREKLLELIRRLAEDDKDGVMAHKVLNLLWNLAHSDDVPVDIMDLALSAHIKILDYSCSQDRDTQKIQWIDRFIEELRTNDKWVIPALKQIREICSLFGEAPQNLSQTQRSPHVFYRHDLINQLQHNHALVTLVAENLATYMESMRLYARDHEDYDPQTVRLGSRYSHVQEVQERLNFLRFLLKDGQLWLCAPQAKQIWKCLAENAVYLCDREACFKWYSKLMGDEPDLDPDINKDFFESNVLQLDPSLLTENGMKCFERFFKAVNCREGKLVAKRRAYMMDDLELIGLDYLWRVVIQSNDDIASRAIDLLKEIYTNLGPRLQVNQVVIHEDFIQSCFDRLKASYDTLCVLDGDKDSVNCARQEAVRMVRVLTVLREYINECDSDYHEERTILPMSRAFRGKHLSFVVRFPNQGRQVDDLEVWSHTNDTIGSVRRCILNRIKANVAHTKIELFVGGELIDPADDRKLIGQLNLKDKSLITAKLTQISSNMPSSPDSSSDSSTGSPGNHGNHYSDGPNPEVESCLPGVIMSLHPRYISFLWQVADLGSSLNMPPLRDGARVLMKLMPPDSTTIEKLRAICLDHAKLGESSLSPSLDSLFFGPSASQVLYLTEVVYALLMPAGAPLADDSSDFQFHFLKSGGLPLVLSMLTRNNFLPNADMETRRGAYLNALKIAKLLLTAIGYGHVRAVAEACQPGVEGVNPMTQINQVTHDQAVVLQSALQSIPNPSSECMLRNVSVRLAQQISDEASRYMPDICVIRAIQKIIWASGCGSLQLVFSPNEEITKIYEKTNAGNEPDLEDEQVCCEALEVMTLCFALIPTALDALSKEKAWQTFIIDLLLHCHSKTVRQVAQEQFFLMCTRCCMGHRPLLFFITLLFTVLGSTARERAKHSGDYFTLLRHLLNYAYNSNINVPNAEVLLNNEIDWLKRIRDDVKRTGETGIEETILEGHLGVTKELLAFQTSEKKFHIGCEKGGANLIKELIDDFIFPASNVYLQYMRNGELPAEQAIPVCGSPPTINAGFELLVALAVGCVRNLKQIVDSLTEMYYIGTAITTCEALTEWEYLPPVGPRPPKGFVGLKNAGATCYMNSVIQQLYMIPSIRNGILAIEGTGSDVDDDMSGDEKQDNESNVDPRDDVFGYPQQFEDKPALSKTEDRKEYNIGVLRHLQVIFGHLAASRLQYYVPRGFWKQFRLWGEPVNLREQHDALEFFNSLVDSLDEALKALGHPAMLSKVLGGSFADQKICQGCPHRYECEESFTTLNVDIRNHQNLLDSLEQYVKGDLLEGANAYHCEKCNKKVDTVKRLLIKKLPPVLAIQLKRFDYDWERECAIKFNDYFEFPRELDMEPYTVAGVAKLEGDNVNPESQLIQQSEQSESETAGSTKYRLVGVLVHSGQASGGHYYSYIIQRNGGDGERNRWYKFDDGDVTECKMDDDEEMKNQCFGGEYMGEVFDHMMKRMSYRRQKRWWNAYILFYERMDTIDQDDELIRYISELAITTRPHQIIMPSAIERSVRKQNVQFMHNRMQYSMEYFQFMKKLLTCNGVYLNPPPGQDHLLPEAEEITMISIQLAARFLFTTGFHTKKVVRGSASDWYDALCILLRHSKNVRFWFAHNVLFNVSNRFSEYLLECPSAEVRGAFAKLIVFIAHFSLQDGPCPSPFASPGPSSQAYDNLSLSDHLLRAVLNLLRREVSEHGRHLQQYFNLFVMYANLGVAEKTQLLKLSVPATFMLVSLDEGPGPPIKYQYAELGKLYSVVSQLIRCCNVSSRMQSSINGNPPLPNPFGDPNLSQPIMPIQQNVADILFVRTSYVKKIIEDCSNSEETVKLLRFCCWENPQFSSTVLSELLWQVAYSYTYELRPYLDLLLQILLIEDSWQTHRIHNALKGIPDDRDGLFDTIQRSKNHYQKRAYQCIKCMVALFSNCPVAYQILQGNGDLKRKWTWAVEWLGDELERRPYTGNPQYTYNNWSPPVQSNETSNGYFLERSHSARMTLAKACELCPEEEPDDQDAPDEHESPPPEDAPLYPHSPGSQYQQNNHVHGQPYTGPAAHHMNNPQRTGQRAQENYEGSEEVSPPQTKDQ
Sequence of USP7 (Q93009 whole entry, looked up): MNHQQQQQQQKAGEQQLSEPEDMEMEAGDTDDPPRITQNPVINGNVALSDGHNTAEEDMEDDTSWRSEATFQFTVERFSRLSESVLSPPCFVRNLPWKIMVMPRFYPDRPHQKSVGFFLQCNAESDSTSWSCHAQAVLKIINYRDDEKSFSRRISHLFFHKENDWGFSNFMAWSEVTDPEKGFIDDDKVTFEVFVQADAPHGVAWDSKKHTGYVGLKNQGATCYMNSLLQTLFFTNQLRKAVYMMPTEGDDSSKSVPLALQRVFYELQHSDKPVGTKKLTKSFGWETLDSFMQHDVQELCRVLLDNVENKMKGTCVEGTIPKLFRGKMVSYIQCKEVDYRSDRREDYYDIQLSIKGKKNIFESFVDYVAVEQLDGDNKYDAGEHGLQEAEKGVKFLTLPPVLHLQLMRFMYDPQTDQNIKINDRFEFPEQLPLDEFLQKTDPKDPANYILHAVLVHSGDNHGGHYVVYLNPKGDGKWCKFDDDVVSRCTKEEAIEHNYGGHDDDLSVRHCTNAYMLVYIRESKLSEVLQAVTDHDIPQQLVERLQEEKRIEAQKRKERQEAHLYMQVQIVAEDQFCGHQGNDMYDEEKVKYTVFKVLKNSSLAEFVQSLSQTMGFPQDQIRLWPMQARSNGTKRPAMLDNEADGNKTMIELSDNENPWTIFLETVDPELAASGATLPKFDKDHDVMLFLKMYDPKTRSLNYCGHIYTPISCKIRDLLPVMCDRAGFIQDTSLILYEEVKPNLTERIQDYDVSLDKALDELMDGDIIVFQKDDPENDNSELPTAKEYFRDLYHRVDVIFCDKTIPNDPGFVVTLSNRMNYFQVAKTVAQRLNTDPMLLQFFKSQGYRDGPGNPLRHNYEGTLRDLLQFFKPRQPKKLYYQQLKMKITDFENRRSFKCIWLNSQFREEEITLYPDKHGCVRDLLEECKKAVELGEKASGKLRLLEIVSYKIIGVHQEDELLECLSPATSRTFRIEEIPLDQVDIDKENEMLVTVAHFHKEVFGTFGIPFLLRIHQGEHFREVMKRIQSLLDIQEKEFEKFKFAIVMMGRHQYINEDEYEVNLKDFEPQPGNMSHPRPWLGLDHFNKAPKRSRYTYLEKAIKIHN
Sequence of USP46 (P62068 whole entry): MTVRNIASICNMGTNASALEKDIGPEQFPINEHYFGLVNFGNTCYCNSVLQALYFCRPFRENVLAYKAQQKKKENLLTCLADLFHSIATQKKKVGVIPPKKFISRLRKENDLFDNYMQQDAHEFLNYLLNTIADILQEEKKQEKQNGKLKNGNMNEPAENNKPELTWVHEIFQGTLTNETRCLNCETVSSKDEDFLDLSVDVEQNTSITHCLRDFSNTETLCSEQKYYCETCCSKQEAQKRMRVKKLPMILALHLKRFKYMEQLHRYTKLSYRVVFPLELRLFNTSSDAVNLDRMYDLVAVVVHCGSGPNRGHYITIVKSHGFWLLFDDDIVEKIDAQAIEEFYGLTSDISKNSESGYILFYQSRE
Sequence of UniProt O00487 (O00487 whole entry): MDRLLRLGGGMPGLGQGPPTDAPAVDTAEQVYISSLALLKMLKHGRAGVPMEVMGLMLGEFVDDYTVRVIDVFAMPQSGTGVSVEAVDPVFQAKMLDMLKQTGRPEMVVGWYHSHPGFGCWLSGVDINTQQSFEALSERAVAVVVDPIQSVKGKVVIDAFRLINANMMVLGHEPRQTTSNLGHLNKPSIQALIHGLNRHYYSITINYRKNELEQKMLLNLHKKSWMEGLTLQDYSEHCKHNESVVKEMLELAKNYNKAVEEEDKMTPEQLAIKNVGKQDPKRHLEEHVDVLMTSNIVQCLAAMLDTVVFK

Cc1ccc(C)c(NC(=O)CCl)c1
inactive: USP42 0.248 | USP46 -0.456 | USP47 -0.823 | USP48 -0.558 | USP5 -0.353 | USP54 -0.00643 | USP7 -0.537 | USP8 -0.263 | USP9X -0.374 | UniProt O00487 -0.102

O=C(CCl)NCc1ccc(N2CCOCC2)nc1
inactive: USP42 -0.0847 | USP46 0.0882 | USP47 -0.466 | USP48 -0.188 | USP5 -0.217 | USP54 0.658 | USP7 -0.147 | USP8 -0.289 | USP9X -0.26 | UniProt O00487 -0.226

Cc1ccc(CN(CCO)C(=O)CCl)cc1
inactive: USP42 -0.148 | USP46 -0.105 | USP47 -0.828 | USP48 -0.292 | USP5 -0.134 | USP54 0.222 | USP7 -0.788 | USP8 -0.664 | USP9X -0.526 | UniProt O00487 -0.0465
